Drawing on publication PMC5540273 (PLoS ONE, 2017), this text covers Kd for 9 compounds.

One test deals with T1, GRK3.
T1 construct: gene ADRBK2

The subject of a further test is T2, HASPIN.
T2 construct: gene GSG2

The subject of a further test is T3, IKK-beta.
T3 construct: gene IKBKB

Another test relates to T4, IKK-epsilon.
T4 construct: gene IKBKE

Each structure is given as a SMILES string. A value given as a limit tells only on which side of the number the result lay.
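Further: kd values determined as follow-up on hits from a single-replicate KINOMEscan panel screen.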

By Kd is commonly meant a measure of binding affinity in units of concentration. Compound `Cn1cncc1C(=O)NC1CCN(c2ccnc(Nc3ccc(F)cc3)n2)C1` (stereo not drawn) [GSK1379717] displayed a Kd in the test with FLT4 of over 10 µM.
`CNc1nc(-c2ccc3c(N)n[nH]c3c2)cc(N2C[C@@H](C(=O)Nc3ccccc3)CC[C@H]2C)n1` [GSK2298859] returned a Kd in the test on GRK1 of over 10 µM.
The compound `COC(=O)C(Cc1ccccc1)NC(=O)NC1CCN(c2ccnc(Nc3ccc(F)cc3)n2)C1` (stereo not drawn) [GSK1379714] came in with a Kd with GRK1 of over 10 µM.
For `CS(=O)(=O)CCNCc1nc(-c2ccc3ncnc(Nc4ccc(OCc5ccccc5)c(Cl)c4)c3c2)cs1.Cl` [GW582764], the Kd in the test on GRK3 is over 10 µM.
The compound `CC(C)c1cc(-c2ccc3c(N)n[nH]c3c2)nc(N)n1` [GSK2250882] gave a Kd with HASPIN of 0.2 µM.
`COc1cccc(NC(=O)Nc2ccc(C)c(-c3ccc(C(=O)Nc4ccncc4)cc3)c2)c1` [GSK1398474] came in with a Kd in the test on IKK-beta of over 10 µM.
Turning to `COc1ccc(Nc2nccc(N3CCC(NC(=O)C(C)c4ccc(Cl)cc4)CC3)n2)cc1` (stereo not drawn) [GSK1379812], in the test on IKK-epsilon, the Kd is over 10 µM.
The same measure, in the same setting: under `FC(F)(F)c1ccccc1-c1cc(-c2c[nH]nc2-c2ccccn2)ccn1` [GW679396] stands over 10 µM.
With `Cl.Cl.Cl.N#Cc1ccc(CCNc2nccc(-c3cccc(CN4CCNCC4)c3)n2)cc1` [GSK2137462], the Kd in the test with INSR is over 10 µM.
